Compounds with a hit are over-represented: about 21% of the library has one in this group of screens.
CYP2C9 inhib = blockers of cytochrome P450 2C9 activity – biochemical, luminescence, ADME assay, primary screen. inhibition, % at 5 µM. CYP2C9 Supersomes, luciferin-H conversion. AID 777, 2007. P11712. 96,000 tested, 20% active;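 active = blocking of liver enzyme CYP2C9 beyond about 50% at 5 µM, limit read from the data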
Target sequence (P11712 whole entry, looked up): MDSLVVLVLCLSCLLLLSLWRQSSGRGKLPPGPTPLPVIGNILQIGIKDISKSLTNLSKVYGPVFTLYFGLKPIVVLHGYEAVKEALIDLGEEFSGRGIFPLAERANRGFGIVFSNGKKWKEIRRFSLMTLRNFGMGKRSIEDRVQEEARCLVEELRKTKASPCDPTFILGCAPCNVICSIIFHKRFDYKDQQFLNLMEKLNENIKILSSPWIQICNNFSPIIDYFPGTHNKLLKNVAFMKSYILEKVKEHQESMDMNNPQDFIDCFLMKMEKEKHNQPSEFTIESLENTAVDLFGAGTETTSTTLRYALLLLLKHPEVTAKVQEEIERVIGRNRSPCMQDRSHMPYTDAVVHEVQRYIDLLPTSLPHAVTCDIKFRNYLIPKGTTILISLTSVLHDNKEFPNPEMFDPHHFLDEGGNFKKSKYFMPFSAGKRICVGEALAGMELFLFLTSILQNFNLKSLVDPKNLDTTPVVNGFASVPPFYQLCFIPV
CYP2C19 act = human CYP2C19 activators, primary screen, biochemical, luminescence; Cytochrome P450 2C19 (Homo sapiens), P33261; recombinant CYP2C19, luciferin-H EGE luminescence; hits give high values; 0 = fully inhibited enzyme, 1 = untreated enzyme; activation factor at 5 µM; 96,000 tested, under 10 active; AID 1025, 2008;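 active = activation factor of at least 2 at 5 µM in the primary screen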
CYP2C19 inh = blockers of cytochrome P450 2C19 activity – biochemical, luminescence, ADME assay, primary screen | CYP2C19 Supersomes, luciferin-H EGE luminescence, 30 min | inhibition, % at 5 µM | P33261 | 96,000 tested, 21% active;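 active = CYP2C19 inhibition above a set limit at 5 µM in the primary screen, cut at about 50% in these data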
CYP2C9 act = human CYP2C9 activators, primary screen, biochemical, luminescence. recombinant CYP2C9, luciferin-H conversion; hits give high values; factor 1 = untreated enzyme, 0 = blocked. activation factor at 5 µM. Cytochrome P450 2C9 (Homo sapiens), P11712. 96,000 tested, 1.4% active. AID 1024, 2008;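 active = activation factor of 2 or more for CYP2C9 at a 5 µM dose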
MRP reversal = reversal of MRP1-mediated doxorubicin resistance, primary screen, H69AR cells, doxorubicin co-treatment; H69AR cells + 2 uM doxorubicin, CellTiter-Glo, 72 h; differential viability (reversal), % at 10 µM; 85,000 tested, 0.04% active; AID 602, 2007;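 active = viability drop by adding the cancer drug above about 55%, with treated viability meeting a 40% cutoff, limit read from the data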;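 also: larger differential means the compound sensitizes cells more to doxorubicin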
MRP-1 activ = H69AR viability gain despite doxorubicin, primary screen, MRP-1 activator project, H69AR cells, CellTiter-Glo; viability increase, % at 10 µM; viability rescue; 140,000 tested, 0.61% active;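 active = viability gain under doxorubicin at or above a set limit, the compound median plus 3 SD, cut at about 4.7% in these data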;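 also: MRP-1 overexpressing cells given doxorubicin 25 µM after compound pretreatment; 18-22 h compound pretreatment then 72 h with doxorubicin before readout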
Hits are given with their value; – = inactive; · = no result given.

SMILES	CYP2C9 inhib	CYP2C19 act	CYP2C19 inh	CYP2C9 act	MRP reversal	MRP-1 activ
CCC(C)(C)C(=O)Nc1ccc(OC)cc1[N+](=O)[O-]	–	–	–	–	·	–
O=C1/C(=C/c2ccncc2)SC(=S)N1C1CCCCC1	·	·	·	·	·	–
COc1ccc2c(c1)c(=O)oc1cc3oc(C)c(C)c3cc12	–	–	69.5	–	–	–
CC1CCCCN1c1nnc(NC(=O)c2cc(-c3ccc(Br)cc3)on2)s1 (stereo not drawn)	62	–	–	–	–	–
O=C(NCc1ccco1)C(c1cccnc1)N(C(=O)Cn1nnc2ccccc21)c1ccc(F)cc1 (stereo not drawn)	–	–	–	–	–	–
O=C(N/N=C\c1ccc(CN(Cc2ccc(Cl)cc2)S(=O)(=O)c2ccccc2)o1)C(=O)Nc1ccc(F)cc1	76	–	82	–	·	–
CC(C)c1ccc(NC(=O)COc2nnc(-c3cccs3)c(-c3cccs3)n2)cc1	86	–	80	–	·	–
Cc1nn(C(=O)c2cccnc2)c(C)c1Sc1ccc(Br)cc1	–	–	70	–	·	–
Cc1ccc(S(=O)(=O)N[C@H](C(=O)OCC(=O)N2N=C(c3ccc(Cl)cc3)CC2c2ccco2)C(C)C)cc1 (stereo partly drawn)	·	·	·	·	·	–
O=C(O)C1C2C=CC(C2)C1C(=O)NC(c1ccccc1)c1ccccc1 (stereo not drawn)	–	–	–	–	–	–
O=S1(=O)CC(O)C(N2CCC(c3ccccc3)CC2)C1 (stereo not drawn)	–	–	–	–	–	–
CCCCC(CC)CN1C(=O)/C(=C/c2ccncc2)SC1=S (stereo not drawn)	69.9	–	61.8	–	·	–
COc1ccc(Cc2nnc(SCC(=O)NCc3ccco3)o2)cc1	–	–	–	–	–	–
COc1ccccc1N1CCN(C(=O)c2ccc3[nH]c4c(c3c2)CC(C)CC4)CC1 (stereo not drawn)	·	·	·	·	·	–
CCCOc1ccc(C(C)=O)cc1CSc1nc(O)cc(=O)[nH]1	75	–	–	–	–	–
COc1cccc(/C=N/Nc2snc(SC)c2C#N)c1	65.7	–	–	–	–	–
N#Cc1c(N)sc(=S)c2c1CCN(Cc1ccccc1)C2	69	–	74	–	·	–
CCOC(=O)Cn1c(=O)c2c(nc(N3CCCCC3)n2Cc2ccccc2)n(C)c1=O	–	–	–	–	–	–
COc1ccc(OC)c(N2C(=O)C(Cl)=C(N3CCCCC3)C2=O)c1	78	–	66	–	–	–
COC(=O)C1=C(C)Nc2nc(SCc3ccccc3)[nH]c(=O)c2C1c1cccs1 (stereo not drawn)	·	·	·	·	·	–
COCCn1nnnc1C(c1cc2cc(OC)ccc2[nH]c1=O)N1CCC(Cc2ccccc2)CC1 (stereo not drawn)	–	–	–	–	–	–
COc1ccc(/C=C/c2nnc(NC(=O)CSc3ccc(Cl)cc3)s2)cc1	·	·	·	·	·	–
COCCOC(=O)C(C#N)c1nc2ccccc2nc1N1CCCC1 (stereo not drawn)	79	–	85	–	–	–
CCSc1nnc(CNc2ccc(C)cc2)n1C	·	·	·	·	·	–
Cc1ccc(S(=O)(=O)N/N=C/c2cn(C)nc2C)cc1	64.0	–	50.6	–	·	–
SMILES	CYP2C9 inhib	CYP2C19 act	CYP2C19 inh	CYP2C9 act	MRP reversal	MRP-1 activ
Cc1cc(C)nc(SC2CCCCC2NS(=O)(=O)c2ccccc2)n1 (stereo not drawn)	·	·	·	·	·	–
COc1ccc(OC)c(Nc2nc(-c3sc(NC(=O)C(C)(C)C)nc3C)cs2)c1	–	–	–	–	·	–
Nc1nc(CSc2n[nH]c(-c3ccccc3)n2)nc(Nc2ccccc2)n1	–	–	–	–	–	–
COC1=NS(=O)(=O)c2ccccc21	·	·	·	·	·	–
COc1ccc(Cn2c(SCc3cc(C)ccc3C)nc3cc(OC)c(OC)cc3c2=N)cc1	56	–	–	–	·	–
CCn1c(SCC(=O)c2ccccc2)nnc1-c1cnccn1	–	–	54	–	·	–
O=C(Nc1ccc(F)cc1)c1ccccc1CC[N+](=O)[O-]	–	–	–	–	·	–
CCCOc1ccc(Br)cc1/C=N/O	–	–	–	–	–	–
COc1ccc(-c2nnc(SCC(=O)NCc3ccco3)o2)cc1	–	–	65.0	–	–	–
COc1ccc(Cl)cc1NC(=O)c1cc(-c2ccccc2O)n[nH]1	·	·	·	·	·	–
S=c1[nH]nc(-c2ccccc2)n1Cc1ccccc1	–	–	62	–	–	–
NCCCCC(NC(=O)C1CCCN1C(=O)C1CSSCC(N)C(=O)NC(Cc2ccc(O)cc2)C(=O)NC(Cc2ccccc2)C(=O)NC(CCC(N)=O)C(=O)NC(CC(N)=O)C(=O)N1)C(=O)NCC(N)=O (stereo not drawn)	·	·	·	·	·	–
CCC(C)(C)n1nnnc1CN1CCC(c2nc3ccc(C)cc3[nH]2)CC1	66	–	–	–	–	–
CCOC(=O)C1=C(C)Nc2nnnn2C1c1cccc(OC)c1OC (stereo not drawn)	·	·	·	·	–	–
CC(NC(=O)c1ccc(S(=O)(=O)N(C)C)cc1)c1ccccc1 (stereo not drawn)	54	–	–	–	–	–
c1ccc(SCc2nc(-c3cccnc3)no2)cc1	59	–	93	–	–	–
Cc1cc(C)nc(-n2nc(C)cc2NC(=O)CN2CCc3ccccc3C2)n1	88.7	–	86.3	–	–	–
Cc1ccc(-c2nc(SCC(N)=O)c(C#N)c3c2CCCC3)cc1	–	–	65	–	–	–
COCCNC(=S)N1CCOCC1	·	·	·	·	·	–
CC(OC(=O)C1CCN(S(=O)(=O)c2ccccc2)CC1)C(=O)Nc1ncc(Cl)cc1Cl (stereo not drawn)	92.8	–	75.4	–	–	–
CCCCCCCCOC(=O)C(NC(=O)CCC(=O)Nc1ccc(S(N)(=O)=O)cc1)C(O)c1ccccc1 (stereo not drawn)	62.5	–	53.9	–	–	–
COCCCNC(=O)CN(c1cc(Cl)cc(Cl)c1)S(C)(=O)=O	·	·	·	·	–	–
Cc1ccc(N(CC(=O)NCc2ccncc2)S(C)(=O)=O)cc1Cl	89	–	99	–	–	–
Cc1ccccc1-n1nc2c(c1NC(=O)COc1ccc(Cl)cc1)CS(=O)C2 (stereo not drawn)	–	–	100	–	–	–
Cn1c(=O)n(Cc2ccccc2)c2ccccc21	–	–	–	–	·	–
CCN(C(=O)COC(=O)C(Cc1ccccc1)N1C(=O)c2ccccc2C1=O)C1CCS(=O)(=O)C1 (stereo not drawn)	–	–	–	–	–	–

Screening data (PubChem)
